Inconclusive results are not listed. Values without a mark were called inactive. Calls come from the whole dose curve; as a rule, active = well fitted cell-killing curve with a large enough effect in the repeat runs; inconclusive = weak or mixed curves; inactive = flat fitted curve, though single readings scatter.
assay: qHTS RealTime-Glo MT Cell Viability Assay in HepG2 cells - 8 hour (AID 1224873); details: RealTime-Glo luminescence; series mostly up to 76.8 µM; viability change, negative = cytotoxic: at the top concentration; note: nearly all actives have a fitted effect of over 55% in size
Text: National Center for Advancing Translational Sciences [NCATS]
NIH Chemical Genomics Center [NCGC]
U.S. Environmental Protection Agency [EPA]
National Institutes of Environmental Health Sciences [NIEHS]
National Toxicology Program [NTP]
U.S. Food and Drug Administration [FDA]
Measure of cell viability is critical in the cell-base assay. Analysis of cell viability is necessary for the characterization of cell responses to cytotoxic drugs and environmental stress. A RealTime-Glo MT Cell Viability Assay to monitor cell viability in real time of continues cell culture during 40 hours of compound treatment was used to screen Tox21 10K library compounds in HepG2 cells. The RealTime-Glo MT Cell Viability Assay is a nonlytic, homogeneous, bioluminescent method to measure cell viability in real time using a simple, plate-based method. The assay involves adding NanoLuc luciferase and a cell-permeant prosubstrate to cells in culture. Viable cells reduce the proprietary prosubstrate to generate a substrate for NanoLuc luciferase. This substrate diffuses from cells into the surrounding culture medium, where it is rapidly used by the NanoLuc Enzyme to produce a luminescent signal. The signal correlates with the number of viable cells, making the assay well suited for cytotoxicity studies.
Tox21 Assay Protocol Summary:
The mixture of HepG2 cell suspension and reagents were dispensed at 600cells/6 ul/well in 1536-well tissue culture treated black solid bottom plates using a Multidrop dispenser. After the assay plates were incubated at a 37 C/5% CO2 incubator for 5 hours, 23 nL of compounds dissolved in DMSO, positive and negative controls was transferred to the assay plate by a pintool work station. The plates were incubated at 37 C for 40 hours. The luminescence intensity were measured at 0h, 8h, 16h, 24h, 32h and 40h time points using ViewLux plate reader during compound treatment.
% is set by controls: 0 for no effect and ±100 for the full control effect.

Row | SMILES | viability change, negative = cytotoxic
1 | O=C(O)c1cc(C(=O)O)cc([N+](=O)[O-])c1 | 2.53%
2 | CC(=O)OCC(=O)[C@@]1(O)CC[C@H]2[C@@H]3CCC4=CC(=O)C=C[C@]4(C)[C@@]3(F)[C@@H](O)C[C@@]21C | -1.5% [at 35.3 µM]
3 | COc1cc(C)c(Cc2cnc(N)nc2N)cc1OC | 0.553% [at 35.3 µM]
4 | CO[C@@H]1COCC[C@@H]1N[C@@H]1CC[C@@](C(=O)N2CCc3ncc(C(F)(F)F)cc3C2)(C(C)C)C1 | -0.081%
5 | CCC(=O)O[C@]1(C(=O)COC)[C@@H](C)C[C@H]2[C@@H]3CCC4=CC(=O)C=C[C@]4(C)C3(F)[C@@H](O)C[C@@]21C (stereo not given in full) | -7.56% [at 35.3 µM]
6 | CCCCOC(=O)C(C)Oc1ccc(Oc2ccc(C(F)(F)F)cn2)cc1 (stereo not given) | -1.61%
7 | CC(O)C(C)O (stereo not given) | 2.09%
8 | COc1ccnc2c1CCCCC2S(=O)c1nc2ccccc2[nH]1 (stereo not given) | -5.55% [at 35.3 µM]
9 | COc1ccc(CN(CCN(C)C)c2ncccn2)cc1 | 6.63% [at 35.3 µM]
10 | O=C(O)c1ccc2cc(O)ccc2c1 | 0.849%
11 | CCCCCCCCCC(C)C=O (stereo not given) | 0.476%
12 | Cc1c(N=C=O)cccc1N=C=O | 2.13%
13 | CCOc1ccccc1O | -5.83%
14 | O=C(O)c1cc(C(=O)O)c(C(=O)O)cc1C(=O)O | 6.07%
15 | CCCN(C1CCN(C(=O)C2CCNCC2)CC1)[C@@H]1CCc2ccc(OC)cc2C1 | -2.37%
16 | SCCOCCOCCS | 2.29%
17 | CC/C=C/CCO | 0.41%
18 | CC(=O)S[C@H](C(=O)N[C@H]1Cc2ccccc2[C@H]2CCC[C@@H](C(=O)O)N2C1=O)C(C)C | 2.6%
19 | Cc1ccc2ccccc2c1[N+](=O)[O-] | 3.55%
20 | CCCCCCC/C=C/C=O | -6.38%

Row | SMILES | viability change, negative = cytotoxic
21 | CCc1c(C)[nH]c2c1C(=O)C(CN1CCOCC1)CC2 (stereo not given) | 10.9% [at 35.3 µM]
22 | CCC(C(=O)O)c1ccc(N2Cc3ccccc3C2=O)cc1 (stereo not given) | 1.56% [at 35.3 µM]
23 | C[C@H](N)C(=O)N[C@@H](C)C(=O)NC1[C@H]2CN(c3nc4c(cc3F)c(=O)c(C(=O)O)cn4-c3ccc(F)cc3F)C[C@@H]12 (stereo not given in full) | 0.622% [at 35.3 µM]
24 | CCCCCCCCCCCCCCCCN | 9.18% [at 35.3 µM]
25 | Cc1cc(C)n(CO)n1 | 0.456%
26 | CCC(C)C1N=C(C)C(C)S1 (stereo not given) | 1.11%
27 | C/C(=C\C(C)CC(C)CC(C)C)C1CC(=O)OC1=O (stereo not given) | 0.218%
28 | O=[N+]([O-])c1ccccc1CCO | 0.34%
29 | Clc1nc2ccccc2nc1Cl | -4.53%
30 | O=C(O)COCC(=O)O | 1.49%
31 | c1ccc(CN(Cc2ccccc2)Cc2ccccc2)cc1 | -6.67%
32 | O=c1c2ccccc2oc2ccccc12 | -0.665%
33 | COc1ccc(/C=C/c2cc(OC)cc(=O)o2)cc1 | -14.3% [at 35.3 µM]
34 | COc1ccc(/C=C/S(=O)(=O)NC(=O)c2ccc(C)cc2Cl)cc1 | 2.64%
35 | Cc1ccccc1CCO | 3.93%
36 | CC(=O)CC/C=C(\C)CC/C=C(\C)CC/C=C(\C)CCC=C(C)C | 7.73% [at 35.3 µM]
37 | COc1ccc(/C(C)=C/C(=O)O)c(OC)c1 | 10.1% [at 35.3 µM]
38 | CCCCCCCCCCCCCCCCC(=O)O | -0.32% [at 35.3 µM]
39 | CCCCC(CC)COCCC#N (stereo not given) | 4.54%
40 | OCCc1ccncc1 | -1.8%

— PubChem BioAssay (Tox21)
